Assay results from PubChem BioAssay (Tox21).
Records with an inconclusive call do not appear. Activity calls are given as the source filed them. Unless noted, the call rests on the fitted dose curve; in most records, active means well fitted curve in the direction sought with a large enough effect in the repeat runs; inconclusive means weak or mixed curves; inactive means no such curve, though single readings can be large; an effect the other way counts as inactive or inconclusive.

What was measured:
[1] = qHTS assay for small molecules that induce genotoxicity in human embryonic kidney cells expressing luciferase-tagged ATAD5 (AID 651632); further: nearly all actives have a fitted effect of over 15% in size
Procedure, shortened: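 ATAD5-luc HEK293T, 2,000 cells/well; cpd or DMSO pin-transferred; 16 hr, 37C/5% CO2; Amplite 30 min RT; luminescence.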

[2] = qHTS assay for small molecule agonists of the p53 signaling pathway - cell viability (AID 651633; calls by dose curve;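 further: p53RE-bla HCT reporter cells with a stable beta-lactamase p53 reporter; series mostly up to about 83 µM; nearly all actives have a fitted effect of over 30% in size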)
Procedure, shortened: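 p53RE-bla cells, seeded at 4,000 per well and rested 5 h at 37 C/5% CO2, received compounds in DMSO for 16 h at 37 C. CellTiter-Glo was then added, and luminescence was read after 30 min at room temperature to gauge cytotoxicity.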

[3] = qHTS assay for small molecules that induce genotoxicity in human embryonic kidney cells expressing luciferase-tagged ATAD5 - cell viability (AID 651634; calls by dose curve; further: nearly all actives have a fitted effect of over 25% in size)
Procedure, shortened: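 Fluorescence from CellTiter-Fluor, reporting protease activity within live cells, served as the viability read-out. HEK293T cells carrying luciferase-tagged ATAD5 had been treated with compound for 15.5 hr at 37C.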

[4] = qHTS assay to test for compound auto fluorescence at 590 nm (red) in HepG2 cells (AID 720674)
Procedure, shortened: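 Intrinsic compound fluorescence in the red window (Ex/Em 540/590 nm) is measured in attached HepG2 cells exposed for 1 hr, DMSO vehicle as baseline, benchmarked to Rose Bengal sodium.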

[5] = qHTS assay to test for compound auto fluorescence at 535 nm (green) in HepG2 cells (AID 720675)
[6] = qHTS assay to test for compound auto fluorescence at 460 nm (blue) in HEK293 cells (AID 720678)
Procedure, shortened: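 Intrinsic compound fluorescence is recorded in live HEK293 cultures after overnight incubation at 37C, 5% CO2, using excitation 405 nm and emission 460 nm. Values are referenced to triamterene.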

[7] = qHTS assay to test for compound auto fluorescence at 590 nm (red) in HEK293 cells (AID 720679)
Procedure, shortened: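 Red autofluorescence, HEK293 cells: 2,000 cells/well; attach 4-5 hr 37C; add 23 nL cpd or DMSO; incubate o/n 37C 5% CO2; read Ex540/Em590; Rose Bengal sodium reference.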

[8] = qHTS assay to test for compound auto fluorescence at 535 nm (green) in HEK293 cells (AID 720680)
[9] = qHTS assay to test for compound auto fluorescence at 460 nm (blue) in HEK293 cell free culture (AID 720681)
Procedure, shortened: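 Test compounds were pinned into cell-free culture medium (DMEM with 10% FBS) and fluorescence was read directly at Ex/Em 405/460 nm. Signals were expressed as fluorescence equivalents of triamterene, with DMSO vehicle as control.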

[10] = qHTS assay to test for compound auto fluorescence at 535 nm (green) in HEK293 cell free culture (AID 720682)
Procedure, shortened: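 Intrinsic compound fluorescence is measured in culture medium containing 10% FBS, with excitation at 485 nm and detection at 535 nm, referenced to fluorescein.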

[11] = qHTS assay to test for compound auto fluorescence at 590 nm (red) in HEK293 cell free culture (AID 720683)
Procedure, shortened: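 Tox21 10K library compounds were pinned into cell-free DMEM with 10% FBS and fluorescence was read at excitation 540 nm. Activity is expressed as Rose Bengal sodium equivalency.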

[12] = qHTS assay to test for compound auto fluorescence at 590 nm (red) in HepG2 cell free culture (AID 720684)
Procedure, shortened: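 Red fluorescence (540 nm excitation, 590 nm emission) was measured after compound transfer into cell-free MEM supplemented with 10% FBS. Values are equivalencies against Rose Bengal sodium.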

[13] = qHTS assay to test for compound auto fluorescence at 460 nm (blue) in HepG2 cell free culture (AID 720685)
Procedure, shortened: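 Compound (23 nL) or DMSO pinned into cell-free MEM with 10% FBS; blue fluorescence read at 405/460 nm excitation/emission, expressed as auto-fluorescence equivalency to triamterene.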

[14] = qHTS assay to test for compound auto fluorescence at 535 nm (green) in HepG2 cell free culture (AID 720686)
[15] = qHTS assay to test for compound auto fluorescence at 460 nm (blue) in HepG2 cells (AID 720687)
Procedure, shortened: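 Cells (2,000/well in MEM with 10% FBS) attached overnight at 37 C, then were exposed to compound or DMSO for 1 hr at 37 C, 5% CO2. Fluorescence read at Ex/Em 405/460 nm, expressed as triamterene-equivalent signal.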

[16] = target: Glucocorticoid receptor (Homo sapiens) (UniProt P04150); assay: qHTS assay to identify small molecule agonists of the glucocorticoid receptor (GR) signaling pathway (AID 720691; active means well fitted activation curve with a large enough effect in the signal ratio in the repeat runs, not every such curve was filed as active; the % refers to the signal ratio)
Glucocorticoid receptor (Homo sapiens), sequence (P04150 whole entry, looked up): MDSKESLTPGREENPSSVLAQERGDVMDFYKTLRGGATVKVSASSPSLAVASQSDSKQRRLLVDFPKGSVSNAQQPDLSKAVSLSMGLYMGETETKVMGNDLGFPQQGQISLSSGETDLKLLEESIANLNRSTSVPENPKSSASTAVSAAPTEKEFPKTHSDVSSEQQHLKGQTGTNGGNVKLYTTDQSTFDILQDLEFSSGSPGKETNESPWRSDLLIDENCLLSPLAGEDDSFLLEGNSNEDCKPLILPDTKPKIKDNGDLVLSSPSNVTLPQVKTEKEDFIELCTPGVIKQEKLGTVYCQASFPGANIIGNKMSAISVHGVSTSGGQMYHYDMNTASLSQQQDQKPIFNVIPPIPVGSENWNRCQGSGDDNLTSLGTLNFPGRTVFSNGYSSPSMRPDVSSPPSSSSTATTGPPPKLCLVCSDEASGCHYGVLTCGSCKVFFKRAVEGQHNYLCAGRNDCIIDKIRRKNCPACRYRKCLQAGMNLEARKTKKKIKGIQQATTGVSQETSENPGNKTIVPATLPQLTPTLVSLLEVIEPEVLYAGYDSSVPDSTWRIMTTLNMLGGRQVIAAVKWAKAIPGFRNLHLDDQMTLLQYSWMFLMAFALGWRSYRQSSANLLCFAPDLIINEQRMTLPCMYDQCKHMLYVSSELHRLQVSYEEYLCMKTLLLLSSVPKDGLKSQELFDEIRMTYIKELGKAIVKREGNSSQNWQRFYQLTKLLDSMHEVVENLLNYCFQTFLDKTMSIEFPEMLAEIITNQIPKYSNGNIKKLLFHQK
Procedure, shortened: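 Fluorescence intensity from LiveBLAzer B/G FRET substrate (2 h, room temperature) reports beta-lactamase expression driven by the glucocorticoid response element in GR-bla HeLa cells after 18 h compound exposure at 37 C.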

[17] = target: Glucocorticoid receptor (Homo sapiens) (UniProt P04150); assay: qHTS assay to identify small molecule antagonists of the glucocorticoid receptor (GR) signaling pathway (AID 720692; active means well fitted inhibition curve with a large enough effect in the signal ratio in the repeat runs, not every such curve was filed as active; the % refers to the signal ratio)
Procedure, shortened: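 HeLa GR-bla cells; cmpd + dex 5 nM final, 18 h 37 C; LiveBLAzer B/G FRET substrate 2 h RT; fluorescence intensity read. Antagonist mode, qHTS.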

[18] = qHTS assay for small molecule disruptors of the mitochondrial membrane potential - cell viability (AID 720634; calls by dose curve;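 further: human HepG2 liver cancer cells; series mostly up to about 83 µM; nearly all actives have a fitted effect of over 20% in size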)
Procedure, shortened: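 Cells: HepG2, 2,000/well, attached overnight. Compound 1 hr, 37 C/5% CO2. +m-MPI dye, +CellTiter-Glo 30 min RT. Readout: luminescence (ATP).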

[19] = qHTS assay for small molecule disruptors of the mitochondrial membrane potential (AID 720635)
Procedure, shortened: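 HepG2 cells (2,000/well) attached overnight at 37C, then took compound for 1 hr at 37C, 5% CO2. Mito-MPS dye was added for 30 min; fluorescence was read at 490/535 nm (monomers) and 540/590 nm (aggregates).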
On the % scale 0 is the no-effect control and ±100 the full control effect.

Cc1c(C(=O)c2c[nH]n(C)c2=O)ccc(S(C)(=O)=O)c1C1=NOCC1
inactive: outcome [1] | outcome [2] | Potency [3] | outcome [4] | outcome [5] | outcome [6] | outcome [7] | outcome [8] | outcome [9] | outcome [10] | outcome [11] | outcome [12] | outcome [13] | outcome [14] | outcome [15] | Potency [16]

CCC(C)C(C)=O (stereo unspecified)
inactive: outcome [1] | outcome [2] | Potency [3] | outcome [4] | outcome [5] | outcome [6] | outcome [7] | outcome [8] | outcome [9] | outcome [10] | outcome [11] | outcome [12] | outcome [13] | outcome [14] | outcome [15] | outcome [17]

OC1OCCOC1O (stereo unspecified)
inactive: outcome [1] | outcome [2] | Potency [3] | outcome [18] | outcome [4] | outcome [5] | outcome [6] | outcome [7] | outcome [8] | outcome [9] | outcome [10] | outcome [11] | outcome [12] | outcome [13] | outcome [14] | outcome [15] | Potency [16]

OCC(O)CN1CCN(c2ccccc2)CC1 (stereo unspecified)
inactive: outcome [1] | outcome [2] | Potency [3] | outcome [18] | Potency [19] | outcome [4] | outcome [5] | outcome [6] | outcome [7] | outcome [8] | outcome [9] | outcome [10] | outcome [11] | outcome [12] | outcome [13] | outcome [14] | outcome [15] | outcome [17]

C=Cc1ccc(C(C)(C)C)cc1
inactive: outcome [1] | outcome [2] | Potency [3] | outcome [18] | outcome [4] | outcome [5] | outcome [6] | outcome [7] | outcome [8] | outcome [9] | outcome [10] | outcome [12] | outcome [13] | outcome [14] | outcome [15]

Cc1c(NC(=O)c2cccnc2)c(=O)n(-c2ccccc2)n1C
inactive: outcome [1] | outcome [2] | Potency [3] | Potency [19] | fluorescence, relative to Rose Bengal [4] 0.269% [at 18.6 µM] | fluorescence, % of fluorescein control [5] -0.0361% [at 18.6 µM] | fluorescence, % of triamterene [6] -0.0133% [at 18.6 µM] | fluorescence, % of fluorescent control [7] 0.237% [at 18.6 µM] | fluorescence, % of fluorescein [8] -0.0295% [at 18.6 µM] | fluorescence, % of fluorescent control [9] -0.0145% [at 18.6 µM] | fluorescence, % of Rose Bengal [12] 0.102% [at 18.6 µM] | fluorescence, % of fluorescent control [13] -0.005% [at 18.6 µM] | fluorescence, % of fluorescein control [14] -0.0688% [at 18.6 µM] | fluorescence, % of fluorescent control [15] 0.0214% [at 18.6 µM] | outcome [17]

CN(C)C(C)(C)CO
inactive: outcome [1] | outcome [2] | Potency [3] | Potency [19] | outcome [4] | outcome [5] | outcome [6] | outcome [7] | outcome [8] | outcome [9] | outcome [10] | outcome [11] | outcome [12] | outcome [13] | outcome [14] | outcome [15] | Potency [16] | outcome [17]

CC12CCC(C1)C(C)(C)C2O (stereo unspecified)
inactive: outcome [1] | outcome [2] | outcome [18] | Potency [19] | outcome [4] | outcome [5] | outcome [6] | outcome [7] | outcome [8] | outcome [9] | outcome [10] | outcome [11] | outcome [12] | outcome [13] | outcome [14] | outcome [15]

OCCN1CCOCC1
inactive: outcome [1] | outcome [2] | Potency [3] | outcome [18] | outcome [4] | outcome [5] | outcome [6] | outcome [7] | outcome [8] | outcome [9] | outcome [10] | outcome [11] | outcome [12] | outcome [13] | outcome [14] | outcome [15]

CCCC(=O)OC/C=C(\C)CCC=C(C)C
inactive: outcome [1] | outcome [2] | Potency [3] | outcome [18] | outcome [4] | outcome [5] | outcome [6] | outcome [7] | outcome [8] | outcome [9] | outcome [11] | outcome [12] | outcome [13] | outcome [14] | outcome [15] | Potency [16] | outcome [17]

C=C(C)C1CC=C(C)C(=O)C1 (stereo unspecified)
inactive: outcome [1] | outcome [2] | Potency [3] | outcome [18] | outcome [4] | outcome [5] | outcome [6] | outcome [7] | outcome [8] | outcome [9] | outcome [10] | outcome [11] | outcome [12] | outcome [13] | outcome [14] | outcome [15] | Potency [16] | outcome [17]

C=C(C)[C@@H]1CC=C(C)C(=O)C1
inactive: outcome [1] | outcome [2] | Potency [3] | outcome [18] | outcome [4] | outcome [5] | outcome [6] | outcome [7] | outcome [8] | outcome [9] | outcome [10] | outcome [11] | outcome [12] | outcome [13] | outcome [14] | outcome [15] | Potency [16] | outcome [17]

O=Cc1ccccc1Cl
inactive: outcome [1] | outcome [2] | Potency [3] | outcome [18] | Potency [19] | outcome [4] | outcome [5] | outcome [6] | outcome [7] | outcome [8] | outcome [9] | outcome [10] | outcome [11] | outcome [12] | outcome [13] | outcome [14] | outcome [15] | Potency [16] | outcome [17]

CC(S)C(C)S (stereo unspecified)
inactive: outcome [1] | outcome [2] | Potency [3] | Potency [19] | outcome [4] | outcome [5] | outcome [6] | outcome [7] | outcome [8] | outcome [9] | outcome [11] | outcome [12] | outcome [13] | outcome [14] | outcome [15] | Potency [16] | outcome [17]
